High-throughput results: PubChem, several laboratories
PfHsp90 set2: inhibits growth of yeast expressing Plasmodium falciparum Hsp90; inhibition, % at 9.4 µM; S. cerevisiae expressing PfHsp90, BacTiter-Glo ATP, 48 h; yeast lacking PDR1 and PDR3 efflux regulators; actives 0.32% (n = 310,000); AID 504621;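 active = every replicate shows inhibition above about 80%, whatever the replicate mean, limit read from the data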;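 note: 0% = DMSO neutral controls and 100% = 20 µM radicicol positive controls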
tim10-1 inh: tim10-1 yeast growth inhibition; S. cerevisiae tim10-1 ts strain growth, BacTiter-Glo, 24 h; inhibition, % at 20 µM; actives 2.2% (n = 330,000); AID 463190;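 active = inhibition of at least 40%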;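 note: mutant grown at 25 °C; 0% = DMSO wells with yeast and 100% = wells holding no yeast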
tim23-1 inh: inhibits growth of tim23-1 mutant yeast; S. cerevisiae tim23-1 growth, BacTiter-Glo luminescence, 24 h; inhibition, % at 20 µM; actives 1.3% (n = 330,000);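 active = growth inhibition of the mutant yeast at or above 50%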;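 note: temperature-sensitive mutant grown at 25 °C; plate controls were DMSO-treated mutant yeast for no effect and medium wells lacking yeast for full effect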
TIM10 inh: TIM10 yeast growth inhibition; S. cerevisiae TIM10 strain growth, BacTiter-Glo luminescence, 24 h; inhibition, % at 10 µM; actives 1.4% (n = 330,000);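 active = inhibition of 40% or more at the single tested concentration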;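 note: wild-type TIM10 isogenic control strain grown at permissive 25 °C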
Calb FLC: C. albicans growth modulation with fluconazole; AID 1979; C. albicans CaCi-2 (fluconazole-resistant clinical isolate) + fluconazole, Alamar Blue growth, 48 h; actives 0.57% (n = 300,000); growth inhibition, % (concentration not given with the values);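 active = growth inhibition above about 58% in most replicates, limit read from the data, passing the limit was not always enough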;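 note: all wells also contain fluconazole at 8 µg/ml as a sub-toxic cotreatment; 0% = median of DMSO wells and 100% = median of geldanamycin control wells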
SKKanGAS inh: blocks kanamycin growth of S. pyogenes SKKanGAS strain; BacTiter-Glo, 6 h; inhibition, % at 7.5 µM; actives 1.3% (n = 300,000); AID 1662;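 active = mean replicate score, as percent of positive control median, at least 50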;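 note: strain carries kanamycin resistance gene driven by streptokinase promoter and grows in 40 µg/ml kanamycin; loss of luminescence reflects streptokinase promoter inhibition or plain growth inhibition; 0% = median of DMSO wells and 100% = positive control at its reference dose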
* hit, by the source's call. Most compounds without a hit are left out; they make up all but 4.7% or so of the library.

Results for CCN(CCCn1c(SCC#N)nc2ccccc2c1=O)c1ccccc1 ?
PfHsp90 set2: 8; tim10-1 inh: 20; tim23-1 inh: 3; TIM10 inh: 12; Calb FLC: -3; SKKanGAS inh: 61*

What do the screens show for `Cc1nc(SCC(N)=O)c([N+](=O)[O-])[nH]1`?
PfHsp90 set2: 17; tim10-1 inh: 6; tim23-1 inh: 2; TIM10 inh: -14; Calb FLC: 19; SKKanGAS inh: 12

What do the screens show for `Cc1ccc(C)c(NC(=S)NCCc2ccc(F)cc2)c1`?
PfHsp90 set2: -17; tim10-1 inh: 33; tim23-1 inh: 24; TIM10 inh: 35; Calb FLC: -29; SKKanGAS inh: 2

How did Cc1cc2c(c(=O)n1Cc1ccccn1)C(c1ccc3c(c1)OCO3)C(C#N)=C(N)O2 (stereo unspecified) do in these assays?
PfHsp90 set2: 28; tim10-1 inh: 6; tim23-1 inh: -25; TIM10 inh: -6; Calb FLC: -8; SKKanGAS inh: -3

How did CC1=C(CC(=O)c2ccc(Cl)cc2)C(=O)c2ccccc2C1=O do in these assays?
PfHsp90 set2: -17; tim10-1 inh: 23; tim23-1 inh: 20; TIM10 inh: 12; Calb FLC: 18; SKKanGAS inh: 45

What do the screens show for `Cc1ccc(/C=C2\SC(=S)N(CCC(=O)NNC(=O)c3ccccc3O)C2=O)cc1`?
PfHsp90 set2: -13; tim10-1 inh: -20; tim23-1 inh: -27; TIM10 inh: -3; Calb FLC: -7; SKKanGAS inh: inconclusive

Results for CC(C)C[C@H](NC(=O)c1nc[nH]c1C(=O)N[C@@H](CC(C)C)C(=O)OC(C)(C)C)C(=O)OC(C)(C)C ?
PfHsp90 set2: -5; tim10-1 inh: 10; tim23-1 inh: 19; TIM10 inh: 17; Calb FLC: 17; SKKanGAS inh: 87*

Results for CCc1sc(C(=O)Nc2ncccc2C)cc1C ?
PfHsp90 set2: 20; tim10-1 inh: 2; tim23-1 inh: 20; TIM10 inh: -15; Calb FLC: -1; SKKanGAS inh: -6

How did O=C(c1cc2c(=O)n3ccccc3nc2s1)N1CCN(Cc2ccccc2)CC1 do in these assays?
PfHsp90 set2: -24; tim10-1 inh: 14; tim23-1 inh: 17; TIM10 inh: 11; Calb FLC: 20; SKKanGAS inh: -3

What do the screens show for `Cc1ccccc1NC(=O)CSc1nc2c(c(=O)n(C)c(=O)n2C)n1C`?
PfHsp90 set2: 0; tim10-1 inh: 1; tim23-1 inh: 7; TIM10 inh: 10; Calb FLC: 40; SKKanGAS inh: -3

How did CC(C)(C)Sc1ccccc1S(=O)(=O)C(C)(C)C do in these assays?
PfHsp90 set2: 0; tim10-1 inh: 9; tim23-1 inh: 14; TIM10 inh: 9; Calb FLC: -4; SKKanGAS inh: 8

What do the screens show for `CN1C(=O)/C(=C\c2ccc(OC(=O)c3ccco3)cc2)SC1=S`?
PfHsp90 set2: 16; tim10-1 inh: 10; tim23-1 inh: -3; TIM10 inh: -13; Calb FLC: -5; SKKanGAS inh: 4

What do the screens show for `O=C1C=CC(=O)N1c1ccc(Nc2ccccc2)cc1`?
PfHsp90 set2: 126*

Results for Cc1ccc(-n2c(O)c(C=Nc3ccccc3-c3n[nH]c(=S)[nH]c3=O)c3ccccc3c2=O)c(C)c1 ?
PfHsp90 set2: 2; tim10-1 inh: 11; tim23-1 inh: 17; TIM10 inh: 7; Calb FLC: 0; SKKanGAS inh: 73*

How did O=C(NNC(=O)c1ccccc1OCc1ccccc1)c1ccccc1O do in these assays?
PfHsp90 set2: -5; tim10-1 inh: 34; tim23-1 inh: 36; TIM10 inh: 38; Calb FLC: -3; SKKanGAS inh: 35

How did C/C(=N\NC(=O)c1cccc(C)c1O)c1ccc(NC(=O)Cc2ccccc2)cc1 do in these assays?
PfHsp90 set2: 13; tim10-1 inh: -19; tim23-1 inh: -9; TIM10 inh: -20; Calb FLC: -10; SKKanGAS inh: 18

What do the screens show for `O=C(/C=C/c1ccccc1)Nn1c(-c2cccs2)nc2ccccc2c1=O`?
tim10-1 inh: 16; tim23-1 inh: 10; TIM10 inh: 16; Calb FLC: 95*; SKKanGAS inh: -8

Results for COc1cccc(-c2nnc3sc(-c4ccccn4)nn23)c1 ?
PfHsp90 set2: -10; tim10-1 inh: 18; tim23-1 inh: 37; TIM10 inh: -25; Calb FLC: -9; SKKanGAS inh: 3

Results for CC(NC(=S)NC1CCCCC1)c1ccc(C(C)(C)C)cc1 (stereo unspecified) ?
PfHsp90 set2: -31; tim10-1 inh: 35; tim23-1 inh: 33; TIM10 inh: 16; Calb FLC: -21; SKKanGAS inh: 56*

How did O=C(CCSc1nnc(-c2ccncc2)o1)Nc1ccc(Cl)cc1 do in these assays?
PfHsp90 set2: 96*; tim10-1 inh: -23; tim23-1 inh: inactive; TIM10 inh: -60; Calb FLC: 4; SKKanGAS inh: -2

How did COc1ccc(/C=C2\Sc3ccc(C(=O)N4CCc5ccccc5C4)cc3N(C)C2=O)cc1 do in these assays?
tim10-1 inh: -1; tim23-1 inh: 2; TIM10 inh: -7; Calb FLC: 19; SKKanGAS inh: 103*

How did Cc1ccnc(NS(=O)(=O)c2ccc(NC(=O)c3cc(-c4ccc(Br)cc4)nc4ccccc34)cc2)n1 do in these assays?
PfHsp90 set2: -6; tim10-1 inh: 4; tim23-1 inh: -6; TIM10 inh: 11; Calb FLC: 14; SKKanGAS inh: 62*

How did COc1ccccc1NS(=O)(=O)c1cc(NC(=S)NCC2CCCO2)ccc1C (stereo unspecified) do in these assays?
PfHsp90 set2: -1; tim10-1 inh: 16; tim23-1 inh: 16; TIM10 inh: 5; Calb FLC: 1; SKKanGAS inh: 56*

How did O=[N+]([O-])c1cccc(COc2cccc(CN3CCCC3)c2)c1 do in these assays?
PfHsp90 set2: -4

What do the screens show for `NC(=O)c1sc2nnc(-c3ccccc3)c(-c3ccccc3)c2c1N`?
PfHsp90 set2: 31; tim10-1 inh: 18; tim23-1 inh: 15; TIM10 inh: 28; Calb FLC: 21; SKKanGAS inh: -14

What do the screens show for `c1ccc(-c2nn3c(-c4ccco4)nnc3s2)nc1`?
PfHsp90 set2: 5; tim10-1 inh: 8; tim23-1 inh: -7; TIM10 inh: -11; Calb FLC: -25; SKKanGAS inh: -4

How did CCN(CC)S(=O)(=O)c1ccc(NC(=O)c2ccc(N3CCCC3=O)cc2)cc1 do in these assays?
PfHsp90 set2: 8; tim10-1 inh: -5; tim23-1 inh: -1; TIM10 inh: -3

How did O=C1c2ccccc2NC(c2cn[nH]c2-c2ccc(Cl)cc2)N1O (stereo unspecified) do in these assays?
PfHsp90 set2: -9; tim10-1 inh: 8; tim23-1 inh: -5; TIM10 inh: -25; Calb FLC: 91*; SKKanGAS inh: -16
